Results reported in PubChem BioAssay (NCATS).
Values joined by “and” are separate entries in the source; they are usually repeats but may differ in a detail not shown here. Equal values may be shown once. Inconclusive results are not listed. Entries that show only a call come without a potency. Active and inactive are the calls of the source. Unless noted, the call rests on the fitted dose curve.

Key:
[1] = target: Voltage-gated inwardly rectifying potassium channel KCNH2 (Homo sapiens) (UniProt Q12809); assay: qHTS Assay for Small Molecule Inhibitors of the Human hERG Channel Activity (AID 588834; active means well fitted curve in the direction sought with a large enough effect; an effect the other way counts as inactive or inconclusive;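 further: lower thallium flux fluorescence means stronger hERG block; nearly all actives have a fitted effect of over 50% in size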; further: potency means the concentration at half of the fitted maximal effect)
Chain of Voltage-gated inwardly rectifying potassium channel KCNH2 (Homo sapiens) (Q12809 whole entry, looked up): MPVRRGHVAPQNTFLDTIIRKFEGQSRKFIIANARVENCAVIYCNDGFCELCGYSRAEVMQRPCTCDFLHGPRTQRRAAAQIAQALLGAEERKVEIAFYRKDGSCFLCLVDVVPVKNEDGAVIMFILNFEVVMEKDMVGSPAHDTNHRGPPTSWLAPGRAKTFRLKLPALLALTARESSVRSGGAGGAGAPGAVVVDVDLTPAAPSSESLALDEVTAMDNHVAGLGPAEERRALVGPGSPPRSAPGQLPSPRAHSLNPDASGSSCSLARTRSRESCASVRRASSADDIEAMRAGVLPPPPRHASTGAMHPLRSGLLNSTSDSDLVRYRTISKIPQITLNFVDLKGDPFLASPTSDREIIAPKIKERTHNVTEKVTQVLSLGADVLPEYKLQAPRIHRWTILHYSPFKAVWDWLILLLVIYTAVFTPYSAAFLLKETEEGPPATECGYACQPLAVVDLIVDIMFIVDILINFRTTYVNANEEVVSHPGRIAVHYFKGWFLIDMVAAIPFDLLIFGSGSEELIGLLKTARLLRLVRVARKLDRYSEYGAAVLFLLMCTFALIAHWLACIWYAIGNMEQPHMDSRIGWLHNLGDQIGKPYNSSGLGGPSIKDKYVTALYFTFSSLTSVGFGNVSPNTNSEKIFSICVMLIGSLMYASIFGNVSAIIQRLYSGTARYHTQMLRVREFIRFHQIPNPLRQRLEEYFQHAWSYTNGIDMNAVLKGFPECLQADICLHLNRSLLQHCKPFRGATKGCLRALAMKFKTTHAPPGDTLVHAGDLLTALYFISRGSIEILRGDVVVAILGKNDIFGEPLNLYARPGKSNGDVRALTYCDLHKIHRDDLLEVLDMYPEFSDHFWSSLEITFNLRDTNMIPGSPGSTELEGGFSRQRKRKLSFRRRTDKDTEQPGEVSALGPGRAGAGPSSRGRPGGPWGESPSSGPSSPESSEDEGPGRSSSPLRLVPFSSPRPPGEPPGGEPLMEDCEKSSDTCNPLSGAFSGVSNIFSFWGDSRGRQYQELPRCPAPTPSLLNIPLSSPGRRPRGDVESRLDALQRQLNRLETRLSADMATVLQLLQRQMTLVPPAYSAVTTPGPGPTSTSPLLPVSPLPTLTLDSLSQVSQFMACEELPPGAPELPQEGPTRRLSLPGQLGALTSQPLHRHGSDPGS
In short: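 hERG block measured as reduced thallium-dye (FluxOR) fluorescence after stimulation buffer addition, read over 2 min. Cells were hERG-BacMam-transduced U2OS exposed to compound ~10 min […]; concentration-response fitted with Hill equation for AC50.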

[2] = target: Peroxisome proliferator-activated receptor delta (Homo sapiens) (UniProt Q03181); assay: qHTS assay for small molecule antagonists of peroxisome proliferator-activated receptor delta signaling (AID 588535; active means well fitted inhibition curve with a large enough effect in the signal ratio, with a control signal flat, not every such curve was filed as active; the % refers to the signal ratio)
Chain of Peroxisome proliferator-activated receptor delta (Homo sapiens) (Q03181 whole entry, looked up): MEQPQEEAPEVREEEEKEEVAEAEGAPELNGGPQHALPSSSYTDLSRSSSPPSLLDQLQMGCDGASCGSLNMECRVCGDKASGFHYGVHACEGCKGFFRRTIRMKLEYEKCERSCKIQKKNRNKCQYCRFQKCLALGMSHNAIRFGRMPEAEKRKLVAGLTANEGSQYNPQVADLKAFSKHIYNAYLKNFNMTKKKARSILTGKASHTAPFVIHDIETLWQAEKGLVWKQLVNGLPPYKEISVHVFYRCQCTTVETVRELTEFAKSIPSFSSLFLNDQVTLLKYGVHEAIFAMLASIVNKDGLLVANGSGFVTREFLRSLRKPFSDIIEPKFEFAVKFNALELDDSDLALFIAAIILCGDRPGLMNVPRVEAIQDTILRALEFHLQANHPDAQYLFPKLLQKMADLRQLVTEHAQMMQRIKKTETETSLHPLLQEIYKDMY
In short: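 Inhibition of PPAR-delta response element-driven beta-lactamase expression is measured in HEK293T cells exposed to a compound titration series for 18 hrs at 37 C. Half-maximal inhibition comes from Hill equation fitting.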

[3] = target: Vitamin D3 receptor (Homo sapiens) (UniProt P11473); assay: qHTS assay for small molecule antagonists of vitamin D receptor signaling (AID 588541); further: potency means the concentration at half of the fitted maximal effect
Chain of Vitamin D3 receptor (Homo sapiens) (P11473 whole entry, looked up): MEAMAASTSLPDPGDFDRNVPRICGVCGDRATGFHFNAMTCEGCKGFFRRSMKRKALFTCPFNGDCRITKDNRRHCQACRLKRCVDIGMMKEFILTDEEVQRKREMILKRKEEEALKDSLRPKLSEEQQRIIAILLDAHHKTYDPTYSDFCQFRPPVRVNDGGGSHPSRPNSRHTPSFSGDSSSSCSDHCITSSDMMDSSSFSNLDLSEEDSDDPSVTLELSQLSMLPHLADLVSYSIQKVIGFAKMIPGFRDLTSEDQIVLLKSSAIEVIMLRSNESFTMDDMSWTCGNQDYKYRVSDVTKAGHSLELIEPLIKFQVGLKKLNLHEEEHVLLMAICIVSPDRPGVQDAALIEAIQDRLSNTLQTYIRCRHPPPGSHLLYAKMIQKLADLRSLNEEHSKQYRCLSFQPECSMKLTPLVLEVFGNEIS
In short: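 VDR-UAS-bla HEK293T cells (2000/well, 2% charcoal-stripped FBS) were treated with titrated compounds plus 1-alpha,25-dihydroxyvitamin D3 (50 nM or 3 nM final) for 16 h at 37 C. CCF4 beta-lactamase fluorescence was read; Hill fits gave IC50.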

[4] = target: Vitamin D3 receptor (Homo sapiens) (UniProt P11473); assay: qHTS assay for small molecule agonists of vitamin D receptor signaling (AID 588543)
In short: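 Agonist-mode beta-lactamase reporter: HEK293T VDR-UAS-bla cells in charcoal-stripped 2% FBS, compound series 16 h 37 C, CCF4 2 h RT. EC50 from Hill fit, scaled against DMSO and 50 nM calcitriol control.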

[5] = qHTS assay for small molecule agonists of retinoid X receptor alpha signaling (AID 588544); details: HEK293T RXRa-UAS-bla, beta-lactamase reporter, 18 h; 530 nm emission
[6] = target: Retinoic acid receptor RXR-alpha (Homo sapiens) (UniProt P19793); assay: as above
Chain of Retinoic acid receptor RXR-alpha (Homo sapiens) (P19793 whole entry, looked up): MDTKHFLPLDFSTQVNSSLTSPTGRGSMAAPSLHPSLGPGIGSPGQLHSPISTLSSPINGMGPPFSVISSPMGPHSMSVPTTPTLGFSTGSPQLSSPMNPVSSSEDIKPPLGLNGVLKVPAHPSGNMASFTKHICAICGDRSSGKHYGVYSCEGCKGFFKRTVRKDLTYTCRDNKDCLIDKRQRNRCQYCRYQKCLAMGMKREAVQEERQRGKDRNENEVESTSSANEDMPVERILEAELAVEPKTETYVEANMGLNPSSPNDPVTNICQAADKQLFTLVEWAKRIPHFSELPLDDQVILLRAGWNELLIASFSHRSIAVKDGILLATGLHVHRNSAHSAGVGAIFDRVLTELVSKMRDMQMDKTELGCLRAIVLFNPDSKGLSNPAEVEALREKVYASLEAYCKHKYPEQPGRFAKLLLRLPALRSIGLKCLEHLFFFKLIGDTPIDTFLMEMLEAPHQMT

[7] = target: Thyroid hormone receptor beta (Homo sapiens) (UniProt P10828); assay: qHTS assay for small molecule agonists of thyroid hormone receptor beta signaling (AID 588545)
Chain of Thyroid hormone receptor beta (Homo sapiens) (P10828 whole entry, looked up): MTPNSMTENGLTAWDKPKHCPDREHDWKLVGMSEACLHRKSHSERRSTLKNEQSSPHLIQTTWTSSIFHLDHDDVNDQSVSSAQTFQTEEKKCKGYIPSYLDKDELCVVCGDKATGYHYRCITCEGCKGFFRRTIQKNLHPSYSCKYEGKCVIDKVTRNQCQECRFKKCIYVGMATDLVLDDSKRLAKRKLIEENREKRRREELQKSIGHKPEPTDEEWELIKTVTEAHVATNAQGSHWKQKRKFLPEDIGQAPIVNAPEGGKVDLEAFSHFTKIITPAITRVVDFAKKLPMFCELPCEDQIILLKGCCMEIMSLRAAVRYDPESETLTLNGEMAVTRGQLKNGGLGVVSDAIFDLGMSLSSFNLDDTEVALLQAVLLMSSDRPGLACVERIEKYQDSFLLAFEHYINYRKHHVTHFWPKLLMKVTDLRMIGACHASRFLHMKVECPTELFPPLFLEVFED
In short: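 Agonist activity was read as beta-lactamase CCF4 fluorescence (405 ex, 460/530 em), scaled between DMSO (0%) and 10 nM T3 (100%), then Hill-fitted for EC50 and efficacy. HEK 293 TR-UAS-bla cells in 2% charcoal/dextran FBS medium were exposed 18 h at 37 C.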

[8] = qHTS assay for small molecule antagonists of retinoid X receptor alpha signaling (AID 588546; active means well fitted inhibition curve with a large enough effect in the signal ratio, with a control signal flat, not every such curve was filed as active; the % refers to the signal ratio;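 further: cells stimulated with 9-cis-retinoic acid as agonist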); details: HEK293T RXRa-UAS-bla, beta-lactamase ratio, antagonist mode; measured here: W530 green channel, cytotoxicity proxy
In short: (§1)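 Beta-lactamase reporter inhibition, read as CCF4 fluorescence ratio (ex 405, em 460/530 nm) after 2 h at RT. HEK293T UAS-bla cells, 2500/well, were stimulated with 9-cis-RA at 500 or 100 nM final alongside test compound for 18 h at 37 C.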

[9] = target: Retinoic acid receptor RXR-alpha (Homo sapiens) (UniProt P19793); assay: as above; details: HEK293T RXRa-UAS-bla, beta-lactamase ratio, antagonist mode
In short: as §1

[10] = target: Thyroid hormone receptor beta (Homo sapiens) (UniProt P10828); assay: qHTS assay for small molecule antagonists of thyroid hormone receptor beta signaling (AID 588547; active means well fitted inhibition curve with a large enough effect in the signal ratio, with a control signal flat, not every such curve was filed as active; the % refers to the signal ratio;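 further: cells stimulated with 0.4 nM T3 agonist during compound exposure; series mostly up to about 77 µM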); details: TR-UAS-bla HEK293, beta-lactamase ratio, antagonist mode, 18 h
In short: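 TR-UAS-bla GripTite HEK293 cells in 2% charcoal/dextran FBS medium were preincubated 4 h at 37 C, given compound (0.59 nM to 92 uM) plus 0.4 nM T3 (final) for 18 h, then CCF4 for 2 h at RT; Hill fit gave IC50.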

[11] = target: Luciferin 4-monooxygenase (Photinus pyralis) (UniProt P08659); assay: Biochemical firefly luciferase enzyme assay for NPC (AID 624030; active means well fitted curve in the direction sought with a large enough effect; an effect the other way counts as inactive or inconclusive;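 further: purified P. pyralis luciferase at 10 nM with luciferin and ATP substrate; series mostly up to about 59 µM; nearly all actives have a fitted effect of over 70% in size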)
Chain of Luciferin 4-monooxygenase (Photinus pyralis) (P08659 whole entry, looked up): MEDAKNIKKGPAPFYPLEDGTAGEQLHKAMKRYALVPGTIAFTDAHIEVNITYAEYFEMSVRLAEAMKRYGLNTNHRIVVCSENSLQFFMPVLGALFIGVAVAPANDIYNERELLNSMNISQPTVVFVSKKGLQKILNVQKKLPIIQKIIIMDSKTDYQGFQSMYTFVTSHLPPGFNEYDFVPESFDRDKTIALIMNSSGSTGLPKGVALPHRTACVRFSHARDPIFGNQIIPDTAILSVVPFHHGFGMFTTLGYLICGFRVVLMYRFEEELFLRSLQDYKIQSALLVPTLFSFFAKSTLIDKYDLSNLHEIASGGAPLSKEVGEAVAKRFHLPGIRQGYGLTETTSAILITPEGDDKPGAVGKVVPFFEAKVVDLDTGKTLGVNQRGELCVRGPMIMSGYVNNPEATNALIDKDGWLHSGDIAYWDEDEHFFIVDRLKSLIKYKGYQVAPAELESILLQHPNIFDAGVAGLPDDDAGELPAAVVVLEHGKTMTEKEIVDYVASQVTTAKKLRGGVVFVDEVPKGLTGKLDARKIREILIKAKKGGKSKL
In short: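 Counter-screen for direct inhibition of the luciferase enzyme by approved-drug library compounds, run at 10 nM enzyme in 50 mM Tris acetate (final). Luminescence was read within 5 min of enzyme-buffer addition and normalized to PTC124 versus DMSO (0%).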

[12] = S16 Schwann cell viability assay (CellTiter-Glo assay) (AID 624031; active means well fitted curve in the direction sought with a large enough effect; an effect the other way counts as inactive or inconclusive;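 further: cellular ATP luminescence as a viability measure; series mostly up to about 58 µM; nearly all actives have a fitted effect of over 70% in size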)
In short: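 Untransfected S16 rat Schwann cells; compound 24 h, 37 °C/5% CO2; CellTiter-Glo ATP luminescence. % activity vs no-cell wells and DMSO controls (0%); concentration-effect curves classed by r2, response magnitude, activity.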

[13] = S16 Schwann cell PMP22 intronic element firefly luciferase assay (AID 624032; active means well fitted curve in the direction sought with a large enough effect; an effect the other way counts as inactive or inconclusive; further: nearly all actives have a fitted effect of over 30% in size; further: potency means the concentration at half of the fitted maximal effect)
In short: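 Rat S16 Schwann cells stably carrying a PMP22 intronic element-driven Fluc reporter were seeded overnight, then exposed to compounds for 24 h at 37 °C. Luminescence was normalized to PTC124 (positive control) and DMSO (0% activity).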

[14] = target: Peroxisome proliferator-activated receptor gamma (Homo sapiens) (UniProt P37231); assay: qHTS assay for small molecule antagonists of peroxisome proliferator-activated receptor gamma signaling (AID 588537; active means well fitted inhibition curve with a large enough effect in the signal ratio, with a control signal flat, not every such curve was filed as active; the % refers to the signal ratio;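 further: reporter cells co-stimulated with 50 nM rosiglitazone agonist during compound treatment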)
Chain of Peroxisome proliferator-activated receptor gamma (Homo sapiens) (P37231 whole entry, looked up): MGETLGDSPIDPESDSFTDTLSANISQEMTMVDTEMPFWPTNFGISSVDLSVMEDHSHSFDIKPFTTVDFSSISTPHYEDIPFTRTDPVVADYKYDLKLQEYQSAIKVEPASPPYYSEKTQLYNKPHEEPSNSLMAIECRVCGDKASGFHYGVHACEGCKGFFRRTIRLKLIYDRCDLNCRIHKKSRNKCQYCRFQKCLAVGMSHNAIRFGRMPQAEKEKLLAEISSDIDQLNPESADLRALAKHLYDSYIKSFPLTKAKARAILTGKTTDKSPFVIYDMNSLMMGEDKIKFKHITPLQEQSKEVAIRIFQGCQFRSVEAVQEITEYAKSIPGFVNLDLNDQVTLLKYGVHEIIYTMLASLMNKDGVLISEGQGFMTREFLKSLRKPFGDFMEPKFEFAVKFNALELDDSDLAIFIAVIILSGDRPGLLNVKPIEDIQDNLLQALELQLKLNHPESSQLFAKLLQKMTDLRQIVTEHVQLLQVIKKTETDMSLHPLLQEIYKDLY
In short: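 Compounds are tested as concentration series for inhibition of rosiglitazone-driven (50 nM) reporter expression in GeneBLAzer PPAR-gamma-UAS-bla HEK293 cells. After 16 h at 37 C, CCF4 substrate is added for 2 h at room temperature and blue/green fluorescence is measured.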

[15] = S16 Schwann cell PMP22 intronic element beta-lactamase assay (AID 624044); further: nearly all actives have a fitted effect of over 15% in size
In short: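 Beta-lactamase reporter under a PMP22 intronic regulatory element in stable S16 rat Schwann cells; 24 h compound exposure. 460 nm blue signal normalized between DMSO (0%) and potassium clavulanate, with 535 nm FRET tracking viability; curves classed by r2 and response.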

[16] = target: Glutaminase kidney isoform, mitochondrial (Homo sapiens) (UniProt O94925); assay: qHTS for Inhibitors of Glutaminase (GLS): LOPAC Validation (AID 624146; active means well fitted curve in the direction sought with a large enough effect; an effect the other way counts as inactive or inconclusive;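 further: glutamate product detected by oxidase and peroxidase coupled Amplex red fluorescence gain; series mostly up to about 46 µM; nearly all actives have a fitted effect of over 60% in size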)
In short: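 Human kidney-isoform GLS in 45 mM KH2PO4 pH 8.2, 0.02% Tween-20, with compound, started with 1mM L-Glutamine (added stock). Glutamate oxidase/HRP/Amplex red coupled fluorescence read at start and after 30 min at RT.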

[17] = qHTS of Trypanosoma Brucei Inhibitors: LOPAC Validation (AID 624147; active means well fitted curve in the direction sought with a large enough effect; an effect the other way counts as inactive or inconclusive)
In short: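 Luminescence from Kinase-Glo Plus, added after a 45-minute room-temperature reaction, served as the end-point read-out. The enzyme and substrate were preincubated with compound before ADP (130 uM final) initiated turnover. Concentration-effect curves came from normalized qHTS data.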

[18] = target: Glucagon-like peptide 1 receptor (Homo sapiens) (UniProt P43220); assay: qHTS of GLP-1 Receptor Agonists: LOPAC Validation (AID 624148; active means well fitted curve in the direction sought with a large enough effect; an effect the other way counts as inactive or inconclusive;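 further: higher luminescence signal means agonism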)
Chain of Glucagon-like peptide 1 receptor (Homo sapiens) (P43220 whole entry, looked up): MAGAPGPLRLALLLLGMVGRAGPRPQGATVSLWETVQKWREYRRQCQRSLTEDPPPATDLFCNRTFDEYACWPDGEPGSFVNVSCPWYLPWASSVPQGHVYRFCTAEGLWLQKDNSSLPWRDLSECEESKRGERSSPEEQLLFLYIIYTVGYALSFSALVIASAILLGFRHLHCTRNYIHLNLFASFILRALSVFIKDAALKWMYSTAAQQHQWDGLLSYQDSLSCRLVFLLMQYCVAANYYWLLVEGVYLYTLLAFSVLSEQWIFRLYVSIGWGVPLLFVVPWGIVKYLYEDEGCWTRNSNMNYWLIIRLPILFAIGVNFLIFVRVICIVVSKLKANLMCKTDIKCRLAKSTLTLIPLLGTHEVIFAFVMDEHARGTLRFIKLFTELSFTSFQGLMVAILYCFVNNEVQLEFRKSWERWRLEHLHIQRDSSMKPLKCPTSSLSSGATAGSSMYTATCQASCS
In short: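 HEK293 cells stably co-expressing a cAMP-responsive luciferase reporter and a hypersensitive GLP-1R were plated 12 h at 37 °C and exposed to compounds for 4-6 hr at 37 °C, 5% CO2. Luminescence was read 12 min after adding detection reagent.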

[19] = qHTS of Nrf2 Activators: LOPAC Validation (AID 624149; active means well fitted curve in the direction sought with a large enough effect; an effect the other way counts as inactive or inconclusive)
In short: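 Luciferase signal from ARE activation, read with Steady-Glo after 30 min at room temperature. Compounds were pin-transferred onto AREc32_Fluc cells (1000/well, OPTI-MEM/5% FBS, seeded overnight) and left 24 hr at 37 deg C.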

CC(=O)NC1CCSC1=O (configuration not stated)
Potency [1]: inactive

CCOC(=O)CC(SP(=S)(OC)OC)C(=O)OCC (configuration not stated)
outcome [2]: inactive | Potency [3]: inactive | outcome [4]: inactive | max response [5]: 5.59% | Potency [6]: inactive | outcome [7]: inactive | max response [8]: 12.5% and 3.13% and -23.2% | max response [9]: -24.3% (inactive) and -13.6% (inactive) and -13.7% (inactive) | activity change % (negative = inhibition) [10]: -33.5% (inactive) | Potency [1]: inactive | Potency [11]: inactive | outcome [12]: inactive | Potency [13]: inactive

CC(C)NC(C)C
Potency [3]: inactive | outcome [4]: inactive | max response [5]: -5.82% | Potency [6]: inactive | outcome [7]: inactive | max response [8]: -16.3% | max response [9]: 9.42% (inactive) | Potency [1]: inactive | Potency [11]: inactive | Potency [13]: inactive

O=C1c2ccccc2C(=O)C1C(=O)C(c1ccccc1)c1ccccc1
outcome [14]: inactive | max response [5]: -20.8% | Potency [6]: inactive | outcome [7]: inactive | max response [8]: -10.9% | max response [9]: 13.2% (inactive) | activity change % (negative = inhibition) [10]: 3.48% (inactive) | Potency [1]: inactive | Potency [11]: inactive | Potency [13]: inactive | outcome [15]: inactive

CC(=O)OCC1=C(C(=O)O)N2C(=O)[C@@H](N)[C@H]2SC1
Potency [1]: inactive

CC(C)c1c(CN(C)C(C)Cc2ccccc2)n(C)n(-c2ccccc2)c1=O (configuration not stated)
Potency [1]: inactive

COP(=S)(OC)Oc1ccc(SC)c(C)c1
outcome [2]: inactive | outcome [14]: inactive | Potency [3]: inactive | outcome [4]: inactive | max response [5]: -8.01% and -11.8% | Potency [6]: inactive | outcome [7]: inactive | max response [8]: -22.3% and -7.85% | max response [9]: -5.05% (inactive) and -30% (inactive) | activity change % (negative = inhibition) [10]: -0.0791% (inactive) | outcome [12]: inactive | outcome [15]: inactive

CC(=O)N1CCN(c2ccc(OC[C@H]3CO[C@](Cn4ccnc4)(c4ccc(Cl)cc4Cl)O3)cc2)CC1
Potency [3]: 44.7 µM (active)

COP(=S)(OC)SCN1C(=O)c2ccccc2C1=O
outcome [7]: inactive | activity change % (negative = inhibition) [10]: -12.6% (inactive) | Potency [1]: inactive | Potency [11]: inactive | Potency [13]: inactive | outcome [15]: inactive

Nc1ccccc1
outcome [2]: inactive | outcome [14]: inactive | outcome [4]: inactive | max response [5]: 9.36% | Potency [6]: inactive | outcome [7]: inactive | max response [8]: -11.1% | max response [9]: 4.87% (inactive) | activity change % (negative = inhibition) [10]: -1.42% (inactive) | Potency [1]: inactive | Potency [11]: inactive

CCCC(C)(COC(N)=O)COC(N)=O
outcome [2]: inactive | outcome [14]: inactive | Potency [3]: inactive | outcome [4]: inactive | outcome [7]: inactive | max response [8]: -3.53% | max response [9]: -3.87% (inactive) | activity change % (negative = inhibition) [10]: 14.4% (inactive) | Potency [1]: inactive | Potency [11]: inactive | Potency [13]: inactive | outcome [15]: inactive

C[C@@H]1O[C@@H]1P(=O)(O)O
Potency [1]: inactive

O=[N+]([O-])O[C@H]1CO[C@H]2[C@@H]1OC[C@H]2O[N+](=O)[O-]
Potency [1]: inactive

O=C(Oc1ccccc1)c1ccccc1O
max response [5]: 23.5% | Potency [6]: inactive

CCOP(=S)(OCC)Oc1ccc2c(C)c(Cl)c(=O)oc2c1
outcome [14]: inactive | outcome [7]: inactive | Potency [1]: inactive | Potency [11]: inactive | Potency [13]: 8.09 µM (active) | outcome [15]: inactive

Oc1ccccc1
max response [5]: -13.8% and -5.05% | Potency [6]: inactive

Nc1ccccc1C(=O)O
outcome [14]: inactive | Potency [3]: inactive | outcome [4]: inactive | max response [5]: -3.98% | Potency [6]: inactive | outcome [7]: inactive | max response [8]: -6.42% | max response [9]: 6.99% (inactive) | activity change % (negative = inhibition) [10]: 18% (inactive) | Potency [1]: inactive | Potency [11]: inactive | outcome [12]: inactive

CC(C)C[C@H](CN)CC(=O)O
Potency [1]: inactive

CN1C[C@H](C(=O)N[C@]2(C)O[C@@]3(O)[C@@H]4CCCN4C(=O)[C@H](Cc4ccccc4)N3C2=O)C=C2c3cccc4[nH]cc(c34)C[C@H]21
outcome [4]: inactive | outcome [7]: inactive | Potency [1]: 12.6 µM (active) | Potency [11]: inactive

NCCc1ccc(O)cc1
outcome [2]: inactive | max response [5]: -3.57% | Potency [6]: inactive | outcome [7]: inactive | max response [8]: -9.48% | max response [9]: -2.52% (inactive) | activity change % (negative = inhibition) [10]: -4.83% (inactive) | Potency [1]: inactive | Potency [11]: inactive | Potency [13]: inactive | outcome [15]: inactive | Potency [16]: inactive | outcome [17]: inactive | outcome [18]: inactive | outcome [19]: inactive

C[C@]12CCC(=O)C=C1CC[C@@H]1[C@@H]2CC[C@]2(C)C(=O)CC[C@@H]12
outcome [7]: inactive | max response [8]: 24.5% | max response [9]: 1.25% (inactive) | activity change % (negative = inhibition) [10]: 12.5% (inactive) | Potency [1]: inactive | Potency [11]: inactive | Potency [13]: inactive | outcome [15]: inactive

Nc1ccc([As](=O)(O)O)cc1
outcome [2]: inactive | outcome [14]: inactive | Potency [3]: inactive | outcome [4]: inactive | max response [5]: -10% | Potency [6]: inactive | outcome [7]: inactive | max response [8]: -13.3% | max response [9]: -8.6% (inactive) | activity change % (negative = inhibition) [10]: 0.893% (inactive) | Potency [1]: inactive | Potency [11]: inactive | Potency [13]: inactive | outcome [15]: inactive

Nc1nc(N)nc(NC2CC2)n1
outcome [2]: inactive | max response [5]: -19.4% | Potency [6]: inactive | outcome [7]: inactive | max response [8]: -17.8% | max response [9]: 6.27% (inactive) | activity change % (negative = inhibition) [10]: -23% (inactive) | Potency [1]: inactive | Potency [11]: inactive | outcome [12]: inactive | Potency [13]: inactive

COC(=O)C(c1ccccc1)C1CCCCN1 (configuration not stated)
outcome [14]: inactive | Potency [3]: inactive | outcome [4]: inactive | outcome [7]: inactive | max response [8]: -4.37% | max response [9]: -5.94% (inactive) | activity change % (negative = inhibition) [10]: 13% (inactive) | Potency [1]: inactive | Potency [11]: inactive | Potency [13]: inactive | outcome [15]: inactive

Clc1ccc(C(c2ccc(Cl)cc2)C(Cl)(Cl)Cl)cc1
outcome [2]: inactive | outcome [14]: inactive | Potency [3]: inactive | outcome [4]: inactive | outcome [7]: inactive | activity change % (negative = inhibition) [10]: -20.1% (inactive) and -18.4% (inactive) | Potency [1]: 31.6 µM (active) | Potency [11]: inactive | Potency [13]: 10.2 µM (active) | outcome [15]: inactive
